# Measured values reported in the supplement of paper PMC9801561.
# ± gives the standard deviation of the averaged measurements.
# Key:
# [1] = tested on: Escherichia coli Nissle 1917; experiment: area under OmniLog respiration curve over 48 h (OmniLog units x h); higher = more growth / nutrient utilisation; extreme values may be limits of the assay; details: incubation: 48 h, 37 °C
# [2] = tested on: Escherichia coli Nissle 1917; experiment: DuctApe activity index of respiration/growth curve (0 no growth to 9 maximum) (index 0-9); higher = more growth / nutrient utilisation, active = 3 or more; extreme values may be limits of the assay; details: incubation: 48 h, 37 °C
# [3] = nutrient role: C-Source, carbohydrate
# [4] = nutrient role: C-Source, carboxylic acid
# [5] = nutrient role: N-Source, inorganic
# 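Throughout, for DuctApe activity index of respiration/growth curve (0 no growth to 9 maximum): biolog PM4 phosphorus and sulfur plates, tetrazolium violet dye reduction read in the OmniLog every 15 min, kinetic curves scored by DuctApe, each plate run in triplicate.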
smiles,measurement,setting,value
N#C[C@H](O[C@@H]1O[C@H](CO[C@@H]2O[C@H](CO)[C@@H](O)[C@H](O)[C@H]2O)[C@@H](O)[C@H](O)[C@H]1O)c1ccccc1 [Amygdalin],area under OmniLog respiration curve,[1]; [3],4.97 ± 0.43
same,DuctApe activity index,[2]; [3],0 (inactive)
O=C(O)CC(Br)C(=O)O (stereo not drawn) [Bromosuccinic acid],area under OmniLog respiration curve,[1]; [4],7400 ± 380
same,DuctApe activity index,[2]; [4],8 (active)
O=C(O)CCCO [g-Hydroxybutyric acid],area under OmniLog respiration curve,[1]; [4],5800 ± 210
same,DuctApe activity index,[2]; [4],7 (active)
O=[N+]([O-])O [Nitrate],area under OmniLog respiration curve,[1]; [5],4.72
same,DuctApe activity index,[2]; [5],0 (inactive)
